ChEMBL document CHEMBL4513216, “Probing the Open Global Health Chemical Diversity Library for Multistage-Active Starting Points for Next-Generation Antimalarials” (ACS Infect Dis, 2020)
Out of some 65,000 compounds screened, about 2,100 (3.2%) showed an effect of 50% or more. The median lay at about -52%. This excerpt belongs to a sample that is enriched for strong results.

tested on: Plasmodium falciparum; assay: Screen against P. falciparum Asexual Blood Stage (ABS), at 5uM; type: functional, Dd2; conditions: tested at 5 uM

First: O=C1[C@@H]2CCN(C3CCC3)C[C@@H]2OCCN1Cc1ccncc1
Second: O=C1NCC2(CCCN(Cc3ccncc3)C2)Oc2ccccc21 (stereo not given)
The INHIBITION of the first is lower: -35.3% for the first, -7.11% for the second.

Compared with `COc1cccc(CN(C)C(C)c2ccco2)c1OCCn1ccnc1` (stereo not given), `COc1ccccc1CN(C)C(=O)CN1CC(n2nc(C)cc2C)C1` is higher in INHIBITION: 71.8% for the first, 78.2% for the second.

Compared with `CNC(=O)CN1C(=O)CCC12CCCN(Cc1ccccn1)C2` (stereo not given), `CN1C(=O)CCC12CCCN(Cc1nccs1)C2` (stereo not given) is lower in INHIBITION: -14.2% for the first, -74.2% for the second.

First: CN(C)CCN1C(=O)CCCC12CCCN(Cc1cccs1)C2 (stereo not given)
Second: Cc1cnc(N2CCC3(CC2)CN(Cc2cccs2)CCO3)nc1
The INHIBITION of the first is higher: 73.5% for the first, -35.2% for the second.

Going from `COCCC1(CNC(=O)Nc2ccnc(C)c2)CCCC1` to `CCN1CCN(C)C2(CCN(Cc3cccc(C)n3)CC2)C1=O`, the INHIBITION falls from 72.6% to -50.7%.

Going from `Cc1ncc(CN2C[C@H]3CC(OCc4ccccc4)C[C@H]3C2)cn1` (stereo not given in full) to `Cc1cccc(CN2C[C@H](OCc3ccccn3)[C@H]3COC[C@H]32)n1`, the INHIBITION rises from -74.6% to -21.3%.

Compared with `Cc1ccc2c(n1)N(CC1CC1)CCN(Cc1ccco1)C2`, `Cc1ccc2c(n1)N(CCn1cccn1)CCN(CC1CC1)C2` is higher in INHIBITION: -45.2% for the first, 77.6% for the second.

First: Cc1ccc2c(n1)N(CC1CC1)CCN(S(=O)(=O)C1CC1)C2
Second: Cc1ccc2c(n1)N(C)CCN(Cc1cnn(C)c1)C2
The INHIBITION of the first is higher: -28.5% for the first, -35.9% for the second.

Going from `O[C@]12CCNC[C@H]1CN(c1nccc3ccccc13)CC2` to `O[C@]12CCNC[C@H]1CN(c1ccnc3ccccc13)CC2`, the INHIBITION rises from -5.03% to 92%.

Compared with `Cc1nnc(N2CC[C@@]3(O)CCNC[C@H]3C2)c2ccccc12`, `CCN1CCC2(CC1)CC(NCc1cccc(C)n1)c1ccccc1O2` (stereo not given) is higher in INHIBITION: -14.9% for the first, 91.3% for the second.

Going from `Cc1cnc(N2CCC3(CCCCN3C)C2)nc1` (stereo not given) to `O=C1N(c2cncnc2)CCC12CCCN(Cc1ccccn1)C2` (stereo not given), the INHIBITION falls from -23.5% to -36.2%.

Going from `CC(C)(C)CC(=O)N1C[C@H]2CCN[C@H]2C1` to `O=C(Nc1cccnc1)[C@H]1CO[C@H]2CCNC[C@H]2C1`, the INHIBITION falls from -36.7% to -181%.

Compared with `Cc1cc(CN2C[C@@H]3COC[C@H](C(=O)N4CCCCO4)[C@@H]3C2)no1`, `Cc1csc([C@H]2C[C@@H]3CCN(Cc4cc(C)on4)C[C@H]3O2)n1` is higher in INHIBITION: -158% for the first, -69.7% for the second.

Going from `CN(C)C(=O)CN1CCN(c2ncccn2)[C@@H]2CS(=O)(=O)C[C@@H]21` to `CN(C)C(=O)CN1CCC2(CCCN(Cc3cccnc3)C2)C1=O` (stereo not given), the INHIBITION rises from -100% to -34%.

First: CCN1CCC2(CC1)CC(Nc1ncccn1)CO2 (stereo not given)
Second: CCN1CCC2(CC1)CC(NCc1ccncc1)c1ccccc1O2 (stereo not given)
The INHIBITION of the first is lower: -11% for the first, 77.7% for the second.

Compared with `Cc1cccc(CN2CCC3(CCN(c4cccnc4)C3=O)C2)n1` (stereo not given), `O=C1Nc2ccccc2C12CCN(Cc1cccs1)CC2` is higher in INHIBITION: -18.3% for the first, -14.5% for the second.

First: CCN1CCC2(CC1)CC(NCc1cccs1)c1ccccc1O2 (stereo not given)
Second: c1cncc(OC[C@@]23CCO[C@@H]2CCN(Cc2cccs2)C3)c1
The INHIBITION of the first is higher: 85.8% for the first, -5.17% for the second.

Going from `Cc1noc(C)c1CN1CCO[C@H]2CN(Cc3cccnc3)C[C@H]21` to `CNC(=O)[C@@]12CCO[C@@H]1CCN(Cc1c(C)noc1C)C2`, the INHIBITION falls from 0.607% to -74.2%.

Compared with `CCc1ccc(CN2CCN(C)c3ncccc3C2)o1`, `CN1CCN(Cc2ccc(F)cc2)Cc2cccnc21` is higher in INHIBITION: -114% for the first, -5.74% for the second.

Going from `O=c1[nH]cnc2[nH]c(N3CCNCC3)nc12` to `Cn1cc(C(=O)NCc2cncc3c2CCNC3)cn1`, the INHIBITION rises from -168% to -118%.

Going from `Cc1cccc(CN2C[C@@H](NC(=O)C3CCC3)[C@H]3COC[C@H]32)n1` to `O=C(NC[C@H]1C[C@@H]2CCN1C[C@@H]2CN1CCCC1)c1ccco1`, the INHIBITION falls from -50.1% to -62.4%.

Compared with `CCc1nnc(CN(C)C(=O)CN2CC(c3ccccc3)CC2=O)o1` (stereo not given), `COc1ccc(Cl)cc1CN(C)C(=O)CN1C(=O)CCC1C` (stereo not given) is higher in INHIBITION: -112% for the first, -38.8% for the second.

Compared with `NCC1Cc2cc(-c3nccc(N4CCC(O)CC4)n3)cc(Cl)c2O1` (stereo not given), `NCC1Cc2cc(-c3nccc(N4CCC(O)CC4)n3)cc(F)c2O1` (stereo not given) is higher in INHIBITION: 80.6% for the first, 83.1% for the second.

First: CN1CCN(S(C)(=O)=O)Cc2cccnc21
Second: CN1CCCCC1c1ccc(-n2ccnc2)nc1 (stereo not given)
The INHIBITION of the first is lower: -87.7% for the first, -5.64% for the second.

Compared with `CN1CCCCC1c1ncc2c(n1)CCN(CCCc1ccccc1)C2` (stereo not given), `CN1CCCCC1c1ncc2c(n1)CCN(Cc1ccc(F)cc1)C2` (stereo not given) is lower in INHIBITION: 89.2% for the first, 86.4% for the second.
